NadD block: NadD (S. aureus) enzyme inhibition | purified NadD enzyme, colorimetric absorbance read-out | inhibition, % at 20 µM | 360,000 tested, 0.78% active; in the data active = inhibition above about 26%
PP5 primary: inhibitors of human protein phosphatase 5 (PP5); inhibition, % at 6.7 µM; AID 1987; purified PP5c, OMFP substrate fluorescence; P53041; 320,000 tested, 0.18% active;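 active = inhibition above the campaign's mean inhibition across all tested compounds plus 3 SD, cut at about 9.5% in these data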;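 also: 0% = DMSO only and 100% = 100 µM cantharidin control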
PREPL inh: human PREPL enzyme inhibition; recombinant PREPL, fluorescence polarization activity-based probe; inhibition, % at 5.96 µM; 320,000 tested, 0.68% active; in the data active = inhibition above about 43%;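 also: 0% = enzyme with DMSO and 100% = wells lacking enzyme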
PP1 counter: PP1-alpha (human) inhibition in PP5 counter-screen | P62136 | purified PP1alpha, OMFP fluorescence | inhibition, % at 6.7 µM | 320,000 tested, 0.9% active;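 active = inhibition above the mean inhibition of all tested compounds plus 3 SD, computed separately for each screening campaign, cut at about 15% in these data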
Rpn11 inh: Rpn11 (human) deubiquitinase inhibition. human 26S proteasome, Ub4-pepOG fluorescence polarization; 20S core pre-blocked with epoxomicin. AID 588493. inhibition, % at 20 µM. 360,000 tested, 0.59% active;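 active = inhibition at 20 µM, scaled to each plate's controls, above about 33%, limit read from the data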
Active calls of the source: *; . = no result given. An excerpt weighted towards active compounds, which were near 2.4% of everything screened.

SMILES	NadD block	PP5 primary	PREPL inh	PP1 counter	Rpn11 inh
CC(C)c1ccc(NC(=O)CN2C(=O)COc3ccc(S(=O)(=O)N4CCOCC4)cc32)cc1	5	0	13	-4	-3
Cc1ccccc1CCN1CCCC(CN(C)C(=O)c2ccc3ncccc3c2)C1 (centres undefined)	-7	2	9	-7	5
CCC(=O)N1CCCC(C)(C(=O)Nc2nccc3cccnc23)C1 (centres undefined)	-2	.	.	.	-6
Nc1nc(CSC(=S)N2CCN(c3ccccc3)CC2)nc(Nc2ccccc2)n1	12	3	-50	0	2
CN(C)c1ccc(Cc2cc3c(O)ccc(O)c3cc(Cc3ccc(N(C)C)cc3)c2=O)cc1	68*	.	.	.	-10
COc1cc(C(=O)NCC2CCCCC2)ccc1OCc1c(C)noc1C	-6	3	1	-2	-1
O=C1C(Cc2ccccc2)Nc2ncnc(N3CCCCC3)c2N1Cc1ccc(Cl)cc1 (centres undefined)	36*	1	2	8	5
C#CCOCCOCCOCCNc1nc(N2CCN(C(=O)CCCCCCCCCCNC(=O)[C@H](CCC(=O)O)n3cc(CCCCCN)nn3)CC2)nc(N2CCN(C(=O)CCCCCCCCCCNC(=O)[C@@H]([C@H](C)O)n3cc(C)nn3)CC2)n1	-3	2	-2	4	-3
CCN(CC)C(=O)Cn1cnc2sc(C(=O)Nc3cc(OC)c(OC)c(OC)c3)c(C)c2c1=O	0	6	17	15*	-2
CCN(CC)S(=O)(=O)c1cccc(C(=O)NCC2CCCO2)c1 (centres undefined)	-1	1	0	-3	1
COc1cccc(-c2nn3c(-c4ccccn4)nnc3s2)c1	4	-1	9	17*	-9
O=C(N/N=C\c1c(O)ccc2ccccc12)c1ccc(S(=O)(=O)N2CCCCC2)cc1	46*	0	6	1	.
CN(CC(=O)Nc1cccc(F)c1)C(=O)c1ccc(COc2ccccc2)cc1	-8	5	-9	-2	1
COc1cc([N+](=O)[O-])ccc1-c1ccc(/C=C2\C(=O)ON=C2c2ccccc2)o1	45*	.	.	.	16
C=CCN1C(=O)/C(=C/c2ccc(OC)cc2)S/C1=N/c1nccs1	1	0	1	1	6
CCc1ccc(Cc2cnc(NC(=O)C3=NCCN3)s2)cc1	-7	-1	8	17*	-2
O=C(O)c1ccccc1NC(=O)c1ccccc1Nc1ccccc1	-8	5	4	17*	-9
CN(C)c1ccc(C(=O)N/N=C/c2cc(Br)cc(Br)c2O)cc1	32*	0	3	-4	-7
CC(C)Nc1nc(Nc2ccc(C(N)=O)cc2)c2sccc2n1	-6	.	.	.	-3
CCNc1nc(NCC)nc(SCCOC(=O)Nc2ccc(Cl)cc2Cl)n1	-1	6	3	5	1
Cc1nc2ccc(NC(=O)c3cc([N+](=O)[O-])cc([N+](=O)[O-])c3Cl)cc2s1	34*	-1	16	4	-5
CC(CCCCCCCCC(=O)O)N(CCO)C(=O)OC(C)(C)C (centres undefined)	1	0	7	-1	13
c1csc(-c2cc(N3CCCCC3)c3ccccc3n2)c1	5	-1	10	-1	-2
O=C(Cc1ccccc1)c1c[nH]c(C(=O)NCCCn2ccnc2)c1	.	0	1	-4	.
O=C(O)CCCN1C(=O)/C(=C/C=C/c2ccco2)SC1=S	1	2	12	24*	.
SMILES	NadD block	PP5 primary	PREPL inh	PP1 counter	Rpn11 inh
CCOc1ccc(S(=O)(=O)Nc2cc(Sc3ncn[nH]3)c3oc(=O)sc3c2)cc1	.	1	26	16*	.
CSc1cccc(NC(=O)c2nnn(CC(=O)Nc3cc(C)cc(C)c3)c2N)c1	2	-1	-4	16*	4
COC(=O)[C@]12CCCCC=C1N(Cc1cccc3ccccc13)C(=O)[C@H](CC(=O)NCCCN1CCCC1=O)C2	6	.	.	.	.
CC(C)c1nc2sc3c(SCC(=O)NCc4ccco4)ncnc3c2c2c1CCC2	46*	4	-31	10	0
Cc1cc(Nc2cccc(Cl)c2)nc(NCc2ccccc2)n1	8	7	12	16*	-5
CC[C@@H]1CC2=C(C(=O)OC(C)(C)O2)[C@H](c2ccc(Cl)cc2)O1	-1	.	.	.	2
CCOc1ccccc1NC(=O)CSc1nc(N)c(C#N)cc1C#N	4	2	-7	0	14
CC(=O)OCC1OC(n2cc(F)c(=O)[nH]c2=O)C(OC(C)=O)C1OC(C)=O (centres undefined)	-4	0	0	-4	1
Cc1nn(-c2ccccc2)c(Cl)c1/C=C1\SC(=S)N(CCCCCC(=O)O)C1=O	3	1	1	16*	2
